# Out of some 94,000 compounds screened, about 4,000 (4.3%) were called active. About 29% were inconclusive and are not listed. The call rests on the fitted dose curve; in most records, active means well fitted inhibition curve with a large enough effect; inconclusive means small, poorly fitted or top-dose-only effect; inactive means no such curve, though single readings can be large or run the other way. The list comes from a sample in which actives are over-represented; it also holds similar structures and randomly drawn compounds. A call without a number means that no potency is given here.
# Assay: Cytotoxic Profiling in NIH 3T3 Cell Line of Diverse Libraries Using Quantitative High-Throughput Screening; further: nearly all actives have a fitted effect of over 55% in size
# Details: NIH 3T3 viability, CellTiter-Glo ATP luminescence, 48-72 h; series mostly up to 96.7 µM
# Summary of the method: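 Cytotoxicity was measured by CellTiter-Glo ATP luminescence after 48 or 72 h compound exposure at 37 °C. Mouse NIH 3T3 fibroblasts were seeded at 400 cells/well and dosed by 23 nL pin transfer.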
# Potency means the concentration at half of the fitted maximal effect.
row,Compound,Potency
1,COc1cc(-c2noc(-c3nc(-c4ccc5c(c4)OCO5)no3)n2)cc(OC)c1OC,inactive
2,O=C1CC2(CCN(C(=O)C3CCN(C(=O)c4ccccc4Cl)CC3)CC2)Oc2ccccc2N1,inactive
3,CC(C)Cc1cc(CNc2nc(C(C)(C)C)nc3c2cnn3C)no1,44.7 µM (active)
4,COc1cccc(NC(=O)c2cnc3n[nH]c(-c4ccc(OC)cc4C)c3n2)c1,50.1 µM (active)
5,CNC(=O)N1CCc2nc(N3CCOCC3)[nH]c(=O)c2CC1,inactive
6,Cc1nn(CCC#N)c(C)c1[C@@H]1C=C[C@@H](NS(=O)(=O)c2ccccc2)C1,25.1 µM (active)
7,CCn1cc(S(=O)(=O)N2CC[C@H](CNC(C)=O)[C@H](N(C)C)C2)cn1,inactive
8,COc1ccc2nc(C[C@@H]3C[C@@H](C(C)C)[C@H](CNC(=O)CC(C)(C)CC(=O)O)C=C3C)[nH]c2c1,inactive
9,Cc1cc(C)n(CCCN(C)C(=O)C2C3C(=O)N(CCC(C)C)C[C@@]34C=C[C@@H]2O4)n1 (stereo partly drawn),inactive
10,CSCCNC(=O)c1cc(-c2ccc(Cl)nc2)nc2c1cnn2C,inactive
11,O=C([C@@H]1C[C@H](F)CN1C(=O)Cc1ccccc1Cl)N1CCCCC1,inactive
12,O=C(NCc1ccc(C(F)(F)F)cc1)c1ccc2nnc(-c3ccc(C(F)(F)F)cc3)n2c1,31.6 µM (active)
13,COc1ccccc1-n1c(=O)c(C(=O)N2CCN([S+](=O)([O-])c3cccs3)CC2)nc2cccnc21,inactive
14,O=C(NCC1CCN(c2cc(-c3ccc(Cl)cc3)[nH]n2)CC1)c1ccc2nc[nH]c2c1,35.5 µM (active)
15,O=C(NCc1ccccn1)c1ccc2oc(-c3cccnc3)nc2c1,inactive
16,Cc1cc(N2CCC(NC(=O)c3cccc(N(C)C)c3)C2=O)ccc1F (stereo not drawn),inactive
17,N#Cc1ccc(CN2CCC3(COc4ncccc4[S+](=O)([O-])N3)C2)cc1 (stereo not drawn),inactive
18,CCCN(CC1CCOC1)C(=O)Nc1ccccc1C(F)(F)F (stereo not drawn),inactive
19,CC(C)NC(=O)N1CCN(CCCn2nc3n(c2=O)CCCC3)CC1,inactive
20,O=C(O)[C@]12CCCN(Cc3ncc[nH]3)[C@@H]1CCN(Cc1ccncc1)C2,inactive
21,CS(=O)(=O)N1C[C@H]2CCN(C(=O)c3ccc(=O)[nH]c3)C[C@H]21,inactive
22,COCCN1CCC2(CCC1=O)CCN(C(=O)Nc1cc(Cl)ccc1C)CC2,inactive
23,O=C1NCc2ccccc2CC12CCN(Cc1ccc(O)cc1)CC2,inactive
24,CCCN1C(=O)Cc2ccccc2C1C(=O)NCc1cccc(OC)c1OC (stereo not drawn),inactive
25,CN(CC1CCOCC1)C(=O)Cc1ccsc1,inactive

row,Compound,Potency
1,COc1ccccc1C(=O)N1CCC2(C1)C(=NC1CCCCC1)NC(=O)N2c1cccnc1 (stereo not drawn),inactive
2,O=C(O)C[C@@H]1CCN(C(=O)Nc2ccccc2)C[C@@H]1CC1=NCCc2cc(F)ccc21,inactive
3,COc1ccc(N2CCN(C3CCCN(CC(=O)N(C)C(C)C)C3)CC2)cc1 (stereo not drawn),inactive
4,COc1ccc(CC(=O)N2CCC[C@H]2c2nc(-c3ccccc3)no2)cc1,inactive
5,CC(=O)NCCc1ncc(C)n1C1CCCCC1,inactive
6,CC(C)N(C)Cc1nnnn1CC(=O)NCc1ccc2nonc2c1,inactive
7,Cn1ccnc1CN1CCCC(CCC(=O)Nc2ccccc2F)C1 (stereo not drawn),inactive
8,O=C(CN1C(=O)C(c2ccccc2)=NC12CCCC2)Nc1ccc2c(c1)OCCO2,inactive
9,CC(=O)Nc1ccc(NC(=O)Cn2nc3c(cc2=O)CCCCC3)cc1,inactive
10,O=C(c1ccco1)N1Cc2[nH]cnc2C[C@H]1c1nc(-c2ccncc2)no1,inactive
11,O=C(Cn1ccnc1)N1CCC(c2noc(-c3ccncc3)n2)C1 (stereo not drawn),inactive
12,COc1ccc(Nc2ccnc(N3CCC(C(=O)N4CCN(C(C)=O)CC4)CC3)n2)cc1,inactive
13,COc1cc(NC(=O)Cn2nc3n(c2=O)CCCCC3)cc(OC)c1OC,inactive
14,Cc1noc(C)c1[S+](=O)([O-])N1CC(Oc2ccc(F)c(F)c2)C1,inactive
15,COc1ccc(S(=O)(=O)NCCc2noc(-c3ccncc3)n2)cc1,inactive
16,CC(=O)NCCC(=O)N1Cc2ccccc2CC2(CCCCN2CC2CCNC2)C1 (stereo not drawn),inactive
17,CN1CCCCCCN(C(=O)C2CCC2)[C@H]2CCC[C@H]2C1=O,inactive
18,CN1[C@@H](CCC(=O)N2CCCC2)CNC(=O)[C@@H]2[C@H]1CCN2Cc1ccc(S(C)(=O)=O)cc1,inactive
19,CCc1cc(=O)n(CC(=O)Nc2cccc(C(C)=O)c2)c(-c2ccccc2)n1,35.5 µM (active)
20,COC1CN(c2cccc(F)c2)C12CCN(C1CCOCC1)CC2 (stereo not drawn),inactive
21,O=C(Cn1nc2c(cc1=O)CCCC2)NCc1cccc(F)c1,inactive
22,N#Cc1cccc(CN2CCc3nc(N4CCc5ccccc5C4)[nH]c(=O)c3CC2)c1,inactive
23,Cc1cccc(C(=O)N2C[C@@H](COc3ccccc3)[C@H](C(N)=O)C2)c1,inactive
24,COc1ccccc1CNC(=O)CN1CC[C@](C)(O)[C@@H](O)C1,inactive
25,CCCNc1cc(N2CCC(CCC(=O)Nc3ccc(C)cc3)CC2)ncn1,inactive

row,Compound,Potency
1,Cc1ccc(-c2ccccc2CN2CCN([S+](=O)([O-])c3cccc(C(F)(F)F)c3)CC2)cc1Cl,inactive
2,COc1ccccc1Nc1ccnc(N2CCC(NC(=O)NC(C)C)CC2)n1,inactive
3,O=C(Cn1c2c(c(=O)n1Cc1ccccc1)CCN(Cc1ccccc1)C2)NCc1cccc(Cl)c1,inactive
4,CN1[C@@H](CCC(=O)N2CCOCC2)CNC(=O)[C@@H]2[C@H]1CCN2Cc1ccc(S(C)(=O)=O)cc1,inactive
5,COc1ccc(C(=O)N2CCCC(C(=O)N3CCCC(c4nc5ccncc5[nH]4)C3)C2)cc1 (stereo not drawn),inactive
6,O=C(Cc1cccc(F)c1)Nc1cnc(-c2cccnc2)nc1,inactive
7,Cc1ccc(S(=O)(=O)N2C[C@@H](F)C[C@H]2C(=O)N2CCCCC2)cc1Cl,inactive
8,O=C(NCc1ccccc1)c1ccc2nc(-c3ccnc(Cl)c3)oc2c1,inactive
9,COc1ccc(NC(=O)Cn2ccn3nc(-c4ccc(F)cc4)c(CO)c3c2=O)cc1OC,inactive
10,O=C(NCCC1COc2ccccc2O1)c1ccc(N2CCCOCC2)nc1 (stereo not drawn),inactive
11,Cc1ccc2c(c1)nc1n2[C@@H](CNC(=O)c2ccccc2)COC1,inactive
12,CN1CC(=O)N(C2CCCNCC2)Cc2c1ncnc2N1CCCC(F)C1 (stereo not drawn),inactive
13,COc1ccccc1Oc1ncccc1CNC(=O)c1ccc2n[nH]nc2c1,inactive
14,O=C(C1CC1)N1CCn2c(nn(-c3ccc(F)cc3)c2=O)C1,inactive
15,Cc1noc2c(N3CCC(c4ccccc4)CC3)cc(-c3cccnc3)nc12,inactive
16,CNC(=O)N1CCC(N2CC(OCC3CC3)C23CCCCC3)CC1 (stereo not drawn),inactive
17,Cc1noc2c(N3CC[S+](=O)([O-])CC3)cc(-c3ccc(Cl)cc3)nc12,10 µM (active)
18,COc1ccccc1N1CCCc2ncc(C(=O)N3CCCC[C@@H]3c3ccccc3)cc21,70.8 µM (active)
19,Cc1noc(C)c1S(=O)(=O)N1CCC2(CC1)CN(c1ccccc1)C2=O,inactive
20,Cc1cc(C2CCCN2C(=O)c2ccc(F)c(F)c2)on1 (stereo not drawn),inactive
21,O=C(c1ccc2cc[nH]c2c1)N1CCN(Cc2cnc[nH]2)CC(O)C1 (stereo not drawn),inactive
22,O=C(CCn1cncn1)N1CCc2[nH]nc(-c3cccc4ccccc34)c2C1,inactive
23,CN1CCC(N2CC[C@H](c3nc4ccccc4s3)C2)CC1,35.5 µM (active)
24,COCC(=O)N[C@@H](Cn1ccc(=O)[nH]c1=O)C(=O)O,inactive
25,CCN(CC)C(=O)[C@@H](C)C1CC[C@@]2(C)Cc3sc(N)nc3[C@@H](C)[C@@H]2[C@H]1O (stereo partly drawn),inactive

row,Compound,Potency
1,COCCN1CCN(C(=O)[C@@H]2Cc3cn(C)c4cccc(c34)[C@H](CC(C)C)N2)CC1,inactive
2,COc1ccc(CCNC(=O)c2nnn3cc(-c4ccccc4)[nH]c(=O)c23)cc1OC,inactive
3,COc1cc(SC)ccc1C(=O)N[C@@H]1C=C(C(=O)N[C@@H](Cc2cccs2)C(N)=O)C[C@@H](O)[C@@H]1O,inactive
4,O=C(c1ccccc1Cl)N1CCC(c2nc(-c3cccnn3)no2)CC1,inactive
5,O=C1NCCN(Cc2ccccc2)C1CC(=O)N1CCN(c2ccccc2)CC1 (stereo not drawn),inactive
6,Cc1ccc(-c2cccc(CN3CCCC3C(=O)NCc3ccc(C(F)(F)F)cc3)c2)cc1Cl (stereo not drawn),31.6 µM (active)
7,CC1=C[C@@H](CNCC(C)C)[C@H](C(C)C)C[C@H]1Cc1nc2c(C)cccc2[nH]1,39.8 µM (active)
8,Cc1noc(C)c1-c1cc2cc(CNC3CCOCC3)oc2c(NC2CCN(C)CC2)n1,39.8 µM (active)
9,COC(=O)c1ccc(CN2C(=O)[C@@H]3C[C@@H](O)CN3C3(CN(Cc4cccc(F)c4)C3)C2=O)cc1,inactive
10,CN1C[C@@H](NC(=O)c2ccc(C#N)cc2)C[C@H]1c1nc(-c2ccc(OC(F)(F)F)cc2)no1,39.8 µM (active)
11,C=CCOc1cccc(-c2nnc(CCC(=O)NCc3ccccc3)c(=O)[nH]2)c1,inactive
12,COc1ccccc1N1CCN(C(=O)C2CCCN(C(=O)c3ccccc3)CCC(=O)NCC2)CC1 (stereo not drawn),inactive
13,O=C(CCC1CCCN(S(=O)(=O)c2ccc(F)cc2)C1)NC1CCS(=O)(=O)C1 (stereo not drawn),inactive
14,COc1ccc(-c2cc(C(=O)NCC#N)c3cnn(C)c3n2)cc1,15.8 µM (active)
15,Cc1ccc2nc3n(c2c1)[C@@H](CNC(=O)c1ccc(C#N)cc1)COC3,89.1 µM (active)
16,O=C(c1ccc(F)cc1)N1CCC[C@H]1c1nc(-c2ccccc2Cl)no1,inactive
17,COc1ccc(-c2cc(-c3cnc4[nH]ccc4c3)cn3cncc23)cn1,39.8 µM (active)
18,Cc1ccc(-c2nnc3ccc(-c4ccoc4)nn23)nc1,100 µM (active)
19,CC(C)CNC(=O)C1CCCN(c2nccc(Nc3ccccc3F)n2)C1 (stereo not drawn),44.7 µM (active)
20,Cc1cccc(Cn2c(-c3ccc(F)cc3)nc(C)c(CCO)c2=O)c1,inactive
21,Cc1ccc(Cl)cc1NC(=O)CN1C(=O)NC(c2ccc(Cl)cc2)C2=C1COC2=O (stereo not drawn),35.5 µM (active)
22,Cn1ncc2c(C(=O)N3CCC(c4ccccc4)CC3)cc(-c3ccc(F)cc3)nc21,39.8 µM (active)
23,O=C(c1ccoc1)N1CCCC(c2nc(CCOCC3CCCC3)no2)C1 (stereo not drawn),inactive

# Source: PubChem BioAssay AID1345082 (National Center for Advancing Translational Sciences (NCATS), 2018)
